Screen size: about 390,000 compounds; about 2,600 (0.67%) were called active. Shown is part of a subset that was picked to be rich in actives. A number with no mark means an inactive call.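 How the source made its calls: active means mean inhibition of replicates at least 50% and at least half of replicates each reaching 50%; inconclusive means half or more replicates reach 50% but mean below 50%; inactive means the rest.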

The assay concerns the target Transforming acidic coiled-coil-containing protein 3 (Homo sapiens) (UniProt Q9Y6A5). Description: disruptors of ARNT/TACC3 protein interaction, primary screen, biochemical, AlphaScreen, single concentration (AID 623870).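 Further: 0% = complete ARNT plus TACC3 wells and 100% = ARNT alone without TACC3.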 Particulars: AlphaScreen His-ARNT PAS-B/GST-TACC3 binding, luminescence; at 9.99 µM; active compounds read high; TACC3 fragment carries E629A point mutation. Background: In Alpha technology, singlet oxygen from a donor bead excites a nearby acceptor bead.
For `Cc1ccccc1Nc1nc(N)nc(CN2CCN(c3ccccn3)CC2)n1`, the inhibition was 86% (active).
Turning to `COc1ccc(Cl)cc1NC(=O)c1cccc(N2C(=O)C3CC=CCC3C2=O)c1` (configuration not stated), the inhibition was 3.74%.
For `COC(=O)C1=C(C)NC2=C(C(=O)c3ccccc32)C1c1ccc(-c2ccc(C(=O)O)cc2)o1` (configuration not stated) the value was 65.4% (active).
Then `C[C@@H]1CN([C@H](C)CO)C(=O)c2cccc(NS(=O)(=O)c3cccs3)c2O[C@@H]1CN(C)C(=O)Nc1cccc2ccccc12`, with 26.7%; and `CO[C@@H]1CN(C)C(=O)c2cc(NS(=O)(=O)c3cn(C)cn3)ccc2OC[C@@H](C)NC[C@H]1C`, with 1.1%.
Regarding `C[C@H]1CN([C@@H](C)CO)S(=O)(=O)c2ccc(-c3ccncc3)cc2O[C@@H]1CN(C)C(=O)CC1CC1`, the inhibition is -7.68%.
Then `O=C(O)c1ccc(/C=N/Nc2nc(N3CCCCC3)nc(N3CCCCC3)n2)cc1`, with 45% (active); and `COc1ccccc1C1C(C#N)=C(N)Oc2c1c(-c1ccccc1)nn2-c1ccccc1` (configuration not stated), with 2.34%.
`COC(=O)C[C@H]1C[C@H]2c3cc(NC(=O)NC4CCCCC4)ccc3O[C@H]2[C@H](CO)O1`: the inhibition was -2.98%.
Then `CCN1CCN(C(c2cccnc2)c2cc(Cl)c3cccnc3c2O)CC1` (configuration not stated), with 55.4% (active).
For `CC(C)NC(=O)N1[C@@H]2c3ccc(-c4ccc(F)cc4)c(=O)n3C[C@@H]2[C@@H](CO)[C@@H]1C(=O)N1CCOCC1` the value was 17.2%; for `CCOc1cc(/C=N/n2cnnc2)c(Br)cc1O`, 7.91%; for `C/C(=N/N1CCN(Cc2cccc3ccccc23)CC1)c1cccnc1`, 3.31%.
For `CC(C)(C)Nc1nc(-c2ccccn2)nc2ccccc12` the value was 93% (active); for `O=C(CCNc1n[nH]c(=O)[nH]c1=O)N/N=C\c1ccc(Br)cc1`, 1.48%.
Consider `C[C@H]1CN([C@@H](C)CO)C(=O)Cc2cc(NS(C)(=O)=O)ccc2O[C@@H]1CN(C)S(=O)(=O)c1cccs1`, for which the inhibition is -10.4%.
With `CNC[C@@H]1Oc2ccc(NC(=O)C3CCCCC3)cc2CC(=O)N([C@@H](C)CO)C[C@H]1C`, the inhibition is -6.19%.
With `COc1ccc(-c2ccc3c(c2)[C@H]2[C@H](CCN2S(=O)(=O)c2ccccc2F)[C@H](CO)N3)cc1`, the inhibition was -0.779%.
As for `N/C(=N\OC(=O)CCC1CCCCC1)c1ccccn1`, the inhibition was -3.39%.
With `CCn1cc(/C=C2/SC(=S)NC2=O)c(C)n1`, the inhibition is 23.8% (active).
For `C[C@H](CO)N1C[C@H](C)[C@@H](CN(C)C)Oc2ccc(NS(=O)(=O)c3cccs3)cc2C1=O` the value was -4.47%; for `N/C(Cc1ccc([N+](=O)[O-])cc1)=N\OC(=O)COc1ccc2ccccc2c1`, 1.55%.
On to `O=C(NC1=CC(=O)c2ccccc2C1=O)c1ccccc1`, for which the inhibition was 2.4% (active).
As for `Cc1[nH]n(-c2cccc(Cl)c2)c(=O)c1/C=N/n1c(C)nc2ccccc2c1=O`, the inhibition was 46.7% (active).
Then `CCOC(=O)c1nn(-c2cccc(C)c2)cc1C(=O)c1ccccc1`, with 25.6%.
Then `Nc1nonc1-n1nnc(C(=O)N/N=C/c2cc(Br)ccc2O)c1CSC1=NCCS1`, with 17.4%; and `COc1ccccc1NC(=O)N(C)C[C@@H]1Oc2ncc(C#CCC(C)C)cc2C(=O)N([C@@H](C)CO)C[C@@H]1C`, with -5.04%.
Then `CC(C)CN(C(=O)COC(=O)c1ccc2ccccc2c1)c1c(N)n(Cc2ccccc2)c(=O)[nH]c1=O`, with -0.235%; and `CN1c2ccc(C=O)c3c(C=O)ccc(c23)N(C)C1(C)C`, with 13.9% (active); and `CN1C(=O)c2cc(NC(=O)Nc3ccccc3Cl)ccc2OC[C@H]2O[C@H](CC(=O)NCCCN3CCOCC3)CC[C@H]21`, with -6.44%.
Take `CCCN(C)C[C@@H]1OCCCC[C@@H](C)Oc2ccc(NS(=O)(=O)c3c(C)noc3C)cc2C(=O)N([C@H](C)CO)C[C@@H]1C`: the inhibition is -10.1%.
For `C[C@@H]1CN([C@@H](C)CO)C(=O)c2cc(-c3cncnc3)cnc2O[C@@H]1CN(C)C(=O)c1ccccc1F` the value was -2.75%; for `C[C@@H]1CN([C@@H](C)CO)C(=O)c2cc(NC(=O)CCCN(C)C)ccc2O[C@@H](C)CCCCO[C@H]1CN(C)C(=O)Nc1cccc2ccccc12`, 39.5% (active); for `CCCN(C)C[C@H]1Oc2ncc(-c3cccnc3)cc2C(=O)N([C@@H](C)CO)C[C@@H]1C`, -0.744%.
Then `Cc1ccc(S(=O)(=O)N2CC(C)N(S(C)(=O)=O)C2)cc1` (configuration not stated), with -0.994%; and `c1ccc(-c2cn3c(n2)CCc2ccc4cccnc4c2-3)cc1`, with 64.1% (active).
Then `O=C(NCCCn1ccnc1)c1cc(Br)c(Br)s1`, with 15.4%; and `CCCC(=O)Nc1ccc2c(c1)OC[C@H](C)N(CCC)C[C@@H](C)[C@@H](OC)CN(C)C2=O`, with 1.16%; and `C[C@@H]1CN([C@@H](C)CO)C(=O)c2cc(NC(=O)Cc3ccccc3)ccc2O[C@@H](C)CCCCO[C@H]1CN(C)C(=O)Cc1ccccc1`, with -2.35%.
With `Cc1ccc(NC(=O)CSc2nn3c(=O)c(C)nnc3s2)cc1Cl`, the inhibition was 56.2% (active).
With `COC(=O)C[C@@H]1CC[C@@H]2[C@H](COc3ccc(NC(=O)c4ccccc4OC)cc3C(=O)N2C)O1`, the inhibition is -6.13%.
For the compound `Cc1cc(C(=O)NC2CCN(Cc3ccccc3)CC2)n[nH]1`, the inhibition was -0.213%.
For `CCC(=O)N[C@H]1CC[C@H](CCn2cc(-c3cccc(OC)c3)nn2)O[C@H]1CO`, the inhibition was -6.96%.
Regarding `CCS(=O)(=O)Nc1ccc2c(c1)C(=O)N(C)[C@@H]1CC[C@H](CC(=O)N[C@H]3CCN(Cc4ccccc4)C3)O[C@@H]1CO2`, the inhibition was 4.57%.
Turning to `O=C(NNC(=S)Nc1ccccc1)c1cccc(S(=O)(=O)N2CCOCC2)c1`, the inhibition was 0.545%.
In the case of `C[C@H](CO)N1C[C@H](C)[C@H](CN(C)C(=O)c2cnccn2)Oc2cc(C3=CCCC3)ccc2S1(=O)=O`, the inhibition is 1.21%.
Then `COc1ccccc1C(=O)Oc1ccc(N2C(=O)CCC2=O)cc1`, with -4.25%; and `CC=Cc1ccc2n(c1=O)C[C@@H]1[C@@H](CO)[C@H](C(=O)NCC)[C@H]2N1CCC(F)(F)F` (mixture of isomers), with -2.83%; and `ON=C1/C(=N\O)CC2(C/C1=N/O)OCCO2`, with 59% (active).
For `COc1ccc(NC(=O)Nc2ccc3c(c2)C(=O)N([C@H](C)CO)C[C@H](C)[C@H](CN(C)S(=O)(=O)c2ccc(OC)cc2)O3)cc1` the value was 8.74%.
Turning to `CO[C@@H]1CN(C)C(=O)c2ccc(NC(=O)NC(C)C)cc2OC[C@@H](C)N(C(=O)NC(C)C)C[C@H]1C`, the inhibition was -3.87%.
For `CC(C)n1cnc2c(NCc3ccccc3)cc(OCC3CCN(C)CC3)cc21` the value was 28.3% (active).
For `O=C(CN1CCOCC1)N[C@@H]1CC[C@@H](CCn2cc(C3CCCCC3)nn2)O[C@@H]1CO` the value was 0.304%; for `C[C@H](CO)N1C[C@H](C)[C@H](CN(C)C(=O)Cc2ccccn2)Oc2ncc(-c3cncnc3)cc2C1=O`, -0.547%.
For `COc1ccc(S(=O)(=O)N(C)C[C@H]2Oc3ccc(NC(=O)CCC(F)(F)F)cc3CC(=O)N([C@H](C)CO)C[C@@H]2C)cc1` the value was 14.1%.
Consider `CCOc1cc(N2CCOCC2)c(OCC)cc1NC(=O)COc1cccc2cccnc12`, for which the inhibition was 59.4% (active).
Then `CO[C@H]1CN(C)C(=O)c2cc(NS(=O)(=O)CC(F)(F)F)ccc2OC[C@@H](C)N(C(=O)c2ccc3c(c2)OCO3)C[C@@H]1C`, with 8.14%.
For the compound `C/C(Cc1ccccc1)=N\NC(=O)CNC(=O)c1ccccc1Cl`, the inhibition is 4.6%.
For `CCCNC(=O)C[C@H]1C[C@@H]2c3cc(NC(=O)C4CCOCC4)ccc3O[C@@H]2[C@@H](CO)O1` the value was -13.8%; for `Cc1cc(C(=O)OCC(=O)NCc2ccco2)c(C)n1-c1ccccc1`, -8.94%.
`Cc1ccc(S(=O)(=O)Nc2ccc3c(c2)C(=O)N([C@H](C)CO)C[C@H](C)[C@H](CN(C)S(C)(=O)=O)O3)cc1`: the inhibition is -7.55%.
On to `COc1cc(C2c3cc4c(cc3C(O)C3COC(=O)C23)OCO4)cc(OC)c1OC` (configuration not stated), for which the inhibition is -5.89%.
As to `CC[C@@H](C)[C@H](NC(=O)CCc1c(C)c2cc3c4c(oc3c(C)c2oc1=O)CCCC4)C(=O)O`, the inhibition is -0.229%.
In the case of `Nc1nnnn1/N=C/c1cccc(Br)c1`, the inhibition is 3.65%.
For `CC(C)NC(=O)Nc1ccc2c(c1)C(=O)N([C@H](C)CO)C[C@H](C)[C@@H](CN(C)S(=O)(=O)c1ccc(F)cc1)OCCCC[C@H](C)O2`, the inhibition was -7.08%.
For `O=C(COC(=O)c1ccc(Br)o1)NC12CC3CC(CC(C3)C1)C2` the value was 6.24%; for `O=C(N[C@@H]1CC[C@@H](CCn2cc(-c3ccccn3)nn2)O[C@@H]1CO)c1ccccc1`, 40.7%; for `C[C@H]1CN([C@@H](C)CO)C(=O)c2cc(NC(=O)Nc3ccc4c(c3)OCO4)ccc2O[C@@H]1CN(C)Cc1ccc(Oc2ccccc2)cc1`, 28.7%.
For `CO[C@@H]1CN(C)C(=O)c2ccc(NC(=O)Nc3ccccc3)cc2OC[C@H](C)N(C(=O)CC2CC2)C[C@@H]1C` the value was -5.39%.
Regarding `O=C(c1cccs1)N(C(=O)c1cccs1)c1ccccn1`, the inhibition was 0.575%.
Then `CO[C@@H]1CN(C)C(=O)c2cc(NC(=O)C3CCC3)ccc2OC[C@H](C)N(Cc2ccccn2)C[C@H]1C`, with 2.51%; and `CCN(C[C@@H]1[C@H](c2ccccc2)[C@@H](CO)N1CC1CC1)C(=O)c1ccccn1`, with 1.43%.

For orientation: inhibition means the change of the read-out against control, counted positive when it falls.
